Where “and” joins values, the source holds several entries; their conditions need not be identical. Equal values may be shown once.
What was measured:
[1] = test system: Botulinum neurotoxin type F light chain protease (Clostridium botulinum); assay: Botulinum neurotoxin type F light chain protease inhibition, multiplex microsphere flow cytometry, validation set (AID 588459); conditions: multiplex microsphere protease substrate cleavage assay, at 10 µM, hits give high values
[2] = target: Botulinum neurotoxin type A (Clostridium botulinum) (UniProt P0DPI0); assay: BoNT/A light chain protease inhibitors, biochemical, multiplex microsphere flow cytometry, validation set (AID 588460); conditions: at 10 µM, hits give high values
[3] = target: Lethal factor (Bacillus anthracis) (UniProt P15917); assay: Lethal factor protease inhibitors, Bacillus anthracis, multiplex microsphere cleavage assay, validation set (AID 588461); conditions: flow cytometry, at 10 µM, hits give high values

Measured: inhibition

Lethal factor (Bacillus anthracis), sequence (P15917 whole entry, looked up): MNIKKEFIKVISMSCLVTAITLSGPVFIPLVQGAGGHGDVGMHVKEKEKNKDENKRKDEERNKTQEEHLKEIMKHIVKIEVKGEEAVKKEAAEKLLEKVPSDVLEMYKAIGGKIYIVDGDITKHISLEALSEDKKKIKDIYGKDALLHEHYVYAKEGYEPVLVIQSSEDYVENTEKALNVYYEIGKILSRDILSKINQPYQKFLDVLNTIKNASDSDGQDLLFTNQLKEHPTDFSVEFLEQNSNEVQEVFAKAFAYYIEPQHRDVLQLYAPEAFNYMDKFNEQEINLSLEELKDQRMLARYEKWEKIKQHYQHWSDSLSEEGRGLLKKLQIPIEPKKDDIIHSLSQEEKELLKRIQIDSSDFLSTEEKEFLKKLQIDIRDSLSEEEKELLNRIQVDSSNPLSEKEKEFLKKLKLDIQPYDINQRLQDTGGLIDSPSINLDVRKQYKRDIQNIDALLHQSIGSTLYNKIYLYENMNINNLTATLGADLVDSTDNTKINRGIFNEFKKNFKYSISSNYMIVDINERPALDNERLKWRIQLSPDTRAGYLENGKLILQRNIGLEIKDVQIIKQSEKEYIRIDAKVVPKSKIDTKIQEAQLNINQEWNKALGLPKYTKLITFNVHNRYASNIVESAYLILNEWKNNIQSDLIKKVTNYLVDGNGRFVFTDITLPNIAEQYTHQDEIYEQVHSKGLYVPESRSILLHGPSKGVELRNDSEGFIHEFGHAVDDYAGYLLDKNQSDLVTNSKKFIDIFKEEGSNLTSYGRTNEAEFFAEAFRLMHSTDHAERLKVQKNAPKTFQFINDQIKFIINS
Botulinum neurotoxin type A (Clostridium botulinum), sequence (P0DPI0 whole entry, looked up): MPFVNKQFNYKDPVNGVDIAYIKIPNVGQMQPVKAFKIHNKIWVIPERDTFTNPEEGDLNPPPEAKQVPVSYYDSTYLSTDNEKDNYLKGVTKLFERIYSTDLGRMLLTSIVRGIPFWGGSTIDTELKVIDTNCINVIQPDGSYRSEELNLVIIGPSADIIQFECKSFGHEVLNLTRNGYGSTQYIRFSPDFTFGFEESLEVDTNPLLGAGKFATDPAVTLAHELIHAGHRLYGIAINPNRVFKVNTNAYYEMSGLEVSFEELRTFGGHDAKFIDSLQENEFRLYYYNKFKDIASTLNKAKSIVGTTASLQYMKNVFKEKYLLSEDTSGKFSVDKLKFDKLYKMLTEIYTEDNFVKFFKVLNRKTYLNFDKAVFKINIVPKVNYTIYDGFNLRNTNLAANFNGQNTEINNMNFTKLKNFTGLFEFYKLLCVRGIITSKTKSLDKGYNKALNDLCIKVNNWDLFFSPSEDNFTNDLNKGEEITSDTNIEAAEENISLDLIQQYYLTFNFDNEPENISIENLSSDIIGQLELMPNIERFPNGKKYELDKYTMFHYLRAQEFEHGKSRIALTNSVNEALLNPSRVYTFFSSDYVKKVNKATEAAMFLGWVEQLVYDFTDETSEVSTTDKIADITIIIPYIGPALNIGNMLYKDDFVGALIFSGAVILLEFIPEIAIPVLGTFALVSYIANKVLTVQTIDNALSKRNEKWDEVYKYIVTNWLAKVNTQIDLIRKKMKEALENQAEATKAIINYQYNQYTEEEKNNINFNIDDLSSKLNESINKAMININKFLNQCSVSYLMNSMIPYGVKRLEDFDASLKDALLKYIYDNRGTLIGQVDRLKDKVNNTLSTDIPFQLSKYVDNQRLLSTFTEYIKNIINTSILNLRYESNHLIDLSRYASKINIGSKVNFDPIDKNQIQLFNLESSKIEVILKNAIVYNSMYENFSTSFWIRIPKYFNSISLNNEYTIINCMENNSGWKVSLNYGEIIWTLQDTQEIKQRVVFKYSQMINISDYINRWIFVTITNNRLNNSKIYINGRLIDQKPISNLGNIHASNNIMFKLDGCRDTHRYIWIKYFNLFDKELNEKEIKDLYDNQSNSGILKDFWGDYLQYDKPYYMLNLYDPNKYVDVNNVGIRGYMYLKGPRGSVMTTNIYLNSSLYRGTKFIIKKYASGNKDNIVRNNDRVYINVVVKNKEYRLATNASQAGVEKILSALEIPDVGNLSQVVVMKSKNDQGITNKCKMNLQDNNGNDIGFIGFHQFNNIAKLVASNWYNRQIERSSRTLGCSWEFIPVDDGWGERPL

Cc1ccc(N2CCN(C(=S)c3ccc(-c4cccc([N+](=O)[O-])c4)o3)CC2)cc1
inactive: [1] -0.6% | [2] -1.4% | [3] -5.3%

Cc1cc(O)c(C(C)C)cc1C1(c2cc(C(C)C)c(O)cc2C)OC(=O)c2ccccc21
inactive: [1] -0.9% | [2] -0.3% | [3] -8.1%

O=C(/C=C/c1ccc2c(c1)OCCCO2)c1ccc2ccccc2c1O
inactive: [1] 1.8% | [2] 1.1% | [3] -5.5%

Cc1ccc2nc(N=C(N)N)nc(C)c2c1
inactive: [1] 3.2% | [2] -0.2% | [3] -12.1%

CNCCCC1c2ccccc2C=Cc2ccccc21
inactive: [1] -5.9% | [2] -1.6% | [3] -1%

CC(=O)Oc1ccc(C(=O)O)cc1OC(C)=O
inactive: [1] -0.7% | [2] 0.4% | [3] 2.4%

Nc1ccc2cn[nH]c2c1
inactive: [1] -8.4% | [2] -2.9% | [3] -16.3%

CNCCc1ccccn1
inactive: [1] 1.1% | [2] 1.1% | [3] -8.2%

Cc1cc(OCC(=O)C(C)(C)C)c2c(C)c(C)c(=O)oc2c1
inactive: [1] -1.4% | [2] 0.5% | [3] 0.7%

CNCCCC12CCC(c3ccccc31)c1ccccc12
inactive: [1] -2% | [2] -2.1% | [3] -5%

COc1cc(CNCCc2ccccc2F)ccc1OCC(=O)N1CCCCC1
inactive: [1] 5.4% | [2] -0.1% | [3] 1%

C[n+]1ccccc1/C=N/O
inactive: [1] 2.2% and 2.6% | [2] 0.3% and 1.2% | [3] -1.8% and -6.4%

Fc1cc(F)cc(NC(=S)NCCCN2CCOCC2)c1
inactive: [1] 0.9% | [2] -0.7% | [3] -2.9%

CC(C)[C@H]1CN(C)CCN1Cc1cn(C)nc1-c1cccc(Cl)c1
inactive: [1] 12% | [2] 8.3% | [3] 8.2%

C[C@]12CCC(=O)C=C1CC[C@@H]1[C@@H]2CC[C@@]2(C)[C@H]1CC[C@]2(O)C(=O)CO
inactive: [1] 1.3% | [2] -1.2% | [3] -1.7%

Nc1nc(Cl)nc2c1ncn2[C@@H]1O[C@H](CO)[C@@H](O)[C@H]1O
inactive: [1] 3.3% | [2] 0.5% | [3] -6.9%

CN1CC2CCCC3(C1)C(=O)NC1(CCCCC1)N=C23 (stereo not given)
inactive: [1] 2.2% | [2] -0.6% | [3] -5.3%

O=C(CN1CCN(Cc2ccccc2)CC1)N1CCCc2c1c(=O)oc1ccc(O)cc21
inactive: [1] 2% | [2] -1.5% | [3] -8.3%

O=C(NCc1ccco1)/C(=C\C=C\c1ccccc1)NC(=O)c1ccccc1Br
inactive: [1] -0.5% | [2] 0% | [3] 1.6%

COc1ccc(/C=C2\CCc3ccccc3C2=O)c(OC)c1OC
inactive: [1] 6.4% | [2] 0.8% | [3] 3.9%

CCOCCCNCc1cn(-c2ccc(F)cc2F)nc1-c1ccccc1C
inactive: [1] -0.4% | [2] -1.9% | [3] -0.3%

N/C(=N\OS(=O)(=O)c1ccc2ccccc2c1)c1cccnc1
inactive: [1] -1.4% | [2] -0.9% | [3] 0.2%

CC(=O)NCCCCCCNC(C)=O
inactive: [1] 5.8% | [2] 2.3% | [3] 10.8%

CC(=O)Nc1cc(O)cc(O)c1
inactive: [1] 6.1% | [2] 0.1% | [3] -1.2%

c1cnc(N2CCN(Cc3ccc4c(c3)OCO4)CC2)nc1
inactive: [1] -2.3% | [2] -1.4% | [3] -5.5%

Cc1ccc(-c2nnc(-c3ccc4c(c3)OCO4)o2)cc1
inactive: [1] -1% | [2] -0.1% | [3] -8%

Cc1ccc2c(c1)c1c3n2CCCN(Cc2ccccc2)C3CCC1 (stereo not given)
inactive: [1] -0.2% | [2] -0.1% | [3] -3%

CC(C)=CCCC1=CCC2C(=O)NNC(=O)C2C1 (stereo not given)
inactive: [1] -1.6% | [2] -1% | [3] 3%

CCN(CC)CCN1C(=O)C(=O)/C(=C(/O)c2c(C)[nH]c(C(=O)OC)c2C)C1c1cccnc1 (stereo not given)
inactive: [1] -1.7% | [2] -0.9% | [3] -4.4%

O=c1cc(Cn2ccnc2)c2cc3c(cc2o1)CCC3
inactive: [1] 1.9% | [2] -1.1% | [3] -3.2%

Reference: PubChem BioAssay
